Reference: PubChem BioAssay (NCI)
About 83,000 compounds went through this panel and 20% of them were active in at least one assay; those are over-represented in the sample as a whole.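 Assay: single dose, 48 h. Readout: percent growth (0 = no net growth; negative = cell death). Active: <10.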 Values without a mark were called inactive. The source made the active and inactive calls.

Tested on: HCC-2998 colon
Assay: NCI-60 one-dose screen, 48 h (100 = growth as untreated, 0 = no growth, -100 = all killed)
Conditions: 10 µM unless noted

**Q.** Which growth does the source give for CC1=C(C(=O)Nc2ccccc2)C(c2cccc3ccccc23)n2c(nc3ccccc32)N1 (stereo not drawn) here?
**A.** Its growth is 90.5%.

**Q.** Which growth does the source give for COc1ccc2nc(NC(=O)c3ccc(N(C)C)cc3)sc2c1 here?
**A.** Its growth is 98.2%.

**Q.** With C[C@H]1[C@@H](CC(=O)N[C@@H](Cc2coc3ccccc23)B(O)O)O[C@@H]2OC3(C)CC[C@H]4[C@H](C)CC[C@@H]1[C@@]24O3 as the molecule, how does the growth read?
**A.** The growth was -83.1% (active).

**Q.** With Fc1ccc(N2CC(Cn3c(C(F)(F)F)cc4c(Cl)ncnc43)C2)c(F)c1 as the molecule, how does the growth read?
**A.** Its growth is -91.4% (active).

**Q.** Cn1cc(-c2cc(N)n3nc(-c4c[nH]c5ccc(F)cc45)cc3n2)c2cc(Br)cnc21 was tested. Which growth did it give?
**A.** Its growth is 13.8%.

**Q.** For O=C1Nc2ccc(F)cc2/C1=C/C(=O)c1cc2ccccc2oc1=O, which growth is on record?
**A.** The growth was 121%.

**Q.** Which growth does the source give for O=C(CSc1nc2ccccc2c(=O)[nH]1)NNC(=O)c1ccccc1Cl here?
**A.** Its growth is 113%.

**Q.** Which growth does the source give for CCCCNc1ccc2c3c(cccc13)C(=O)N(NCC(O)COc1ccc3c(C)cc(=O)oc3c1)C2=O (stereo not drawn) here?
**A.** Its growth is 104%.

**Q.** COc1cc(CNC(=O)C[C@H](C)CCC=C(C)C)ccc1OCc1cn(-c2ccccc2Cl)nn1 was tested. Which growth did it give?
**A.** The growth was 91.9%.

**Q.** How did the growth turn out when Cc1cccc(-c2ccccc2Oc2ccc3nnc(Cl)n3n2)c1 was run?
**A.** The growth was 105%.

**Q.** CCOc1ccccc1[C@H]1C(C(=O)c2ccc(Cl)cc2)C2(N[C@@H]1c1ccccc1)C(=O)Nc1ccccc12 (stereo partly drawn) was tested. Which growth did it give?
**A.** The growth was 6.07% (active).

**Q.** How did the growth turn out when CCc1ccccc1-c1nc(CN[C@@H]2C[C@@H]3C[C@H]([C@H]2C)C3(C)C)c(C)o1 was run?
**A.** Its growth is -83.9% (active).

**Q.** Which growth does the source give for COc1cc(C=O)ccc1OC(=O)c1cc(-c2ccc(C)cc2)n(-c2ccc(S(C)(=O)=O)cc2)n1 here?
**A.** The growth was 118%.

**Q.** Which growth does the source give for COC(=O)c1ccc(-c2c(-c3ccccc3)c(F)c3oc(C(=O)OC)c(N)c3c2-c2ccccc2)cc1 here?
**A.** The growth was 98.4%.

**Q.** With C#CCN(C)CCCOc1ccc(N(C)C(=O)c2cc(C(C)C)c(O)cc2O)cc1Cl as the molecule, how does the growth read?
**A.** Its growth is -38.4% (active).

**Q.** With COc1c2c(c(Br)c3c1C(CCc1ccccc1)N(C)CC3)OCO2 (stereo not drawn) as the molecule, how does the growth read?
**A.** The growth was 27.4%.

**Q.** For CN(C(=O)CN1C(=O)/C(=C/c2ccco2)SC1=S)C1CCS(=O)(=O)C1 (stereo not drawn), which growth is on record?
**A.** The growth was 104%.

**Q.** Which growth does the source give for COc1ccc(-c2nnc3c(/C=C/c4ccc(Br)cc4)nc4ccccc4n23)cc1 here?
**A.** The growth was 87.7%.

**Q.** With CN(C)c1nc(NCCNS(=O)(=O)c2ccc(C3=Nc4c(N)nc(N)nc4NC(c4ccc(Cl)cc4)C3)cc2)nc(N2CCOCC2)n1 (stereo not drawn) as the molecule, how does the growth read?
**A.** Its growth is 39.3%.

**Q.** Which growth does the source give for CC1=C(C(=O)OCc2ccccc2)C(c2cccc3ccccc23)n2c(nc3ccccc32)N1 (stereo not drawn) here?
**A.** The growth was 57%.

**Q.** For NNc1ncnc2sc3c(c12)CCN(Cc1ccccc1)C3, which growth is on record?
**A.** The growth was 52.1%.

**Q.** How did the growth turn out when c1n[nH]cc1-c1nc2ccc3[nH]ncc3c2c2c1CC1(CC2)COC1 was run?
**A.** Its growth is 60.4%.

**Q.** With CC[C@]12C=CCN3CC[C@]4(C(=C(C(=O)OC)C1)Nc1cc(OC)c([C@@H]5[C@H]6O[C@H]6[C@@]6(CC)CC(C(=O)OC)=C7Nc8cc(OC)ccc8[C@@]78CCN5[C@@H]68)cc14)[C@@H]32 as the molecule, how does the growth read?
**A.** The growth was 112%.

**Q.** For COc1sc(/C=N/NC(=O)c2[nH]c3ccc(Br)cc3c2-c2ccccc2)cc1Br, which growth is on record?
**A.** The growth was 8.54% (active).

**Q.** Cc1nc(Nc2ccccn2)sc1C1=NNC(c2ccccc2F)C1 (stereo not drawn) was tested. Which growth did it give?
**A.** The growth was 95.7%.

**Q.** CN1CCN(c2ccc3c4c(cccc24)C(=O)N(c2cccc(-c4nn(-c5ccccc5)cc4-c4nc5ccccc5s4)c2)C3=O)CC1 was tested. Which growth did it give?
**A.** Its growth is 79.2%.

**Q.** Cc1ccc2c(c1)nc(-c1ccccc1)n2CC(=O)N=Nc1c(O)[nH]c2ccc(Cl)cc12 was tested. Which growth did it give?
**A.** Its growth is -71.3% (active).

**Q.** Which growth does the source give for O=C(N/N=C/c1ccc(Br)o1)c1[nH]c2ccc(Br)cc2c1-c1ccccc1 here?
**A.** The growth was -7.57% (active).

**Q.** Which growth does the source give for COc1cc(/C=C/C(=O)c2ccc(S(=O)(=O)NCCNc3nc(N(C)C)nc(N4CCOCC4)n3)cc2)cc(OC)c1OC here?
**A.** The growth was -100% (active).

**Q.** Which growth does the source give for COc1cc(/C=C/C(=O)c2cnn(-c3cc(=O)[nH]c4ccccc34)c2C)cc(OC)c1OC here?
**A.** Its growth is -1.51% (active).

**Q.** For Cc1ccccc1Nc1nnc(-c2c[nH]c3ccccc23)o1, which growth is on record?
**A.** The growth was 11.3%.

**Q.** With O=CNc1ccc(-n2cnc3cc(-c4ccc(O)cc4)ccc32)cc1 as the molecule, how does the growth read?
**A.** Its growth is 102%.

**Q.** C#CCN(C)CCCOc1ccc(N(CC)C(=O)c2cc(C(C)C)c(O)cc2O)cc1Cl was tested. Which growth did it give?
**A.** The growth was -78.2% (active).

**Q.** How did the growth turn out when CCOC(=O)/C(F)=C/C1CC1CCc1ccc(OCC)cc1 (stereo not drawn) was run?
**A.** Its growth is 90.5%.

**Q.** Which growth does the source give for O=C(CSc1nc2c(c(=O)[nH]1)CCCC2)Nc1ccccc1C(=O)O here?
**A.** The growth was 123%.

**Q.** For O=C1CCC(N2C(=O)c3cccc(NCCCCCC(=O)N4CCN(c5ccc6nc7c(nc6c5C(F)(F)F)C(=O)c5ncccc5C7=O)CC4)c3C2=O)C(=O)N1 (stereo not drawn), which growth is on record?
**A.** Its growth is -98% (active).

**Q.** With O=C(c1cc2cc(OCCCN3CCC3)ccc2[nH]1)N1C[C@@H](CCl)c2c1cc(OCc1ccccc1)c1ccccc21 as the molecule, how does the growth read?
**A.** Its growth is -77.1% (active).

**Q.** How did the growth turn out when CC(C)C[C@H](NC(=O)CNC(=O)C[C@H]1O[C@@H]2OC3(C)CC[C@H]4[C@H](C)CC[C@@H]([C@H]1C)[C@@]24O3)B(O)O was run?
**A.** The growth was -94.5% (active).
